Test results: the supplement of paper PMC10338343
± gives the standard deviation.

The sequences below were run on MILI (PIWIL2) piRISC loaded with piRNA #1 (26 nt) (assay: pre-steady-state target cleavage rate (min^-1); guide: piRNA #1 5'p-UGAGGUAGUAGGUUGUAUAGUAUCCA; MIWI and MILI are mouse PIWI proteins and EfPiwi is from a freshwater sponge; tags in brackets are library labels; higher = faster piRNA-guided slicing of the target). Conditions: auxiliary factor: 500 nM mouse GTSF1.
Experimental: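 Cleave-'n-Seq: a library of target RNAs (target site embedded in constant flanks, ACAGCATTCCGCGTTAGTGATATCCG... 5' flank; DNA-blocked outside the site) at 0.1 nM was incubated with 1 nM active mouse MILI or MIWI piRISC (synthetic 5'-monophosphorylated piRNA guide) with or without 500 nM mouse GTSF1 at 33 °C for 1 min to 16 h. Uncleaved targets were sequenced and normalised to non-target controls, and the pooled three trials were fitted to a burst-and-steady-state model to give the pre-steady-state cleavage rate (min^-1; k3 is constrained to at most 1e-4). Sequence is the target site only; target names encode pairing extent (gX:gY) and contiguous / 1-mismatch / 2-mismatch / bulge geometry. Fits with R² ≤ 0 are excluded.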

Sequence | pre-steady-state target cleavage rate
GGAGACCUAACUUUUCAACCUACUACCUCA | 0.0456 ± 0.014
GGAGACGAUACUAUUCAACCUAGUACCUCA | 0.0492 ± 0.01
GGAGACCAGACUAUACAACCUACUACCUCA | 0.193 ± 0.06
GGAGACCUAUGAUUACAACCUACUGCCUCA | 0.00572 ± 0.0028
GGAGAGGAUAGUAUACAACCUACUACCACA | 0.0774 ± 0.011
GGAGACCUAACUAUAGAACGUACUACCUCA | 0.00603 ± 0.0028
GGAGACCUUACUAUACAACCGUACUACCUCA | 0.00868 ± 0.0053
GGAGAGGAUUCUAUACUACCUACUACCUCA | 0.161 ± 0.0097
GGAGUCGAUACUAUACAACCUACUACCUGA | 0.0703 ± 0.011
GGAGACCUUACUAUACAACUACUACCUCA | 0.0157 ± 0.0032
GGAGACCUUACUACUACAACCUACUACCUCA | 0.107 ± 0.011
GGAGAGGAUACUAUACAACCUACUACUCA | 0.109 ± 0.017
GGAGAGGAUACUUUACAACCUACUUCCUCA | 0.00524 ± 0.0027
GGAGACCAUACUAUAUAACCUACUACCUCA | 0.155 ± 0.016
GGAGUCGAUACUAUACAACCAACUACCUCA | 0.0053 ± 0.0019
GGAGACCUAACUAUACAACCCACUACCUCA | 0.0098 ± 0.0041
GGAGUGCAUUCUAUACAACCUACUACCUCA | 0.13 ± 0.011
GGAGACCUAACUAUACAACCUAUCUACCUCA | 0.11 ± 0.024
GGAGACCUUACUAUACAACCUACUAGCUCA | 0.145 ± 0.02
GGAGACCUAUGAUAUGUUCCUACUACCUCG [g2:g12:cont:t1G] | < 0.0001

Sequence | pre-steady-state target cleavage rate
GGAGUGGUUACUAUACUACCUACUACCUCA | 0.183 ± 0.01
GGAGAGGAUUCUAUACAACCAACUACCUCA | 0.00507 ± 0.0028
GGAGACGAUACUAUAUAACCUACUACCUCA | 0.205 ± 0.011
GGAGACCAUACUAUACAACCUACUCACCUCA | 0.169 ± 0.015
GGAGACCUAUGUAUACAACCCACUACCUCA | 0.0101 ± 0.0034
GGAGACCAUACUAUACAACAUACUACCUCA | 0.0769 ± 0.0092
GGAGACCUAUCAAUACAACCUACUACCACA | 0.0775 ± 0.019
GGAGACCUAUGUAUACAAACUACUACCUCA | 0.111 ± 0.012
GGAGACCUAACUAUACAACCUAUUACCUCA | 0.0965 ± 0.018
GGAGACGAUACUUUACAACCUUCUACCUCA | 0.00805 ± 0.0018
GGAGACCUAUGAUUACAACCUACAACCUCA | 0.00538 ± 0.0023
GGAGACGAUACUAUACUAGCUACUACCUCA | 0.198 ± 0.011
GGAGACCUUUCUAUAGAACCUACUACCUCA | 0.0818 ± 0.011
GGAGAGGAUACAAUACAACCUACUUCCUCA | 0.0281 ± 0.0083
GGAGACCUAUGAUUACAUCCUACUACCACA | 0.0105 ± 0.0035
GGAGACCUAUGAUAUGUUGCUACUGACCUCA | < 0.0001
GGAGACCUAUGAUUAUAACCUACUACCUCA | 0.00484 ± 0.0026
GGAGACGAUAGUAUUCAACCUACUACCUCA | 0.156 ± 0.012
GGAGACCUAUCUAAACAACCUUCUACCUCA | 0.00634 ± 0.0024
GGAGAGGAUAGUAAACAACCUACUACCUCA | 0.0497 ± 0.011
